Screening results from PubChem BioAssay.
ALOX15 inhib – inhibitors of human 15-lipoxygenase (ALOX15). purified 15hLO-1, xylenol orange hydroperoxide absorbance. Potency, µM (top dose mostly 57.1 µM), for the others: at the highest dose activity change, negative = inhibition, usual class: inhibitors. hit rate 1.4% among 74,000. AID 887; further: nearly all actives have a fitted effect of over 55% in size
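Compounds were preincubated 15 min at room temperature with 40 nM purified human enzyme (25 mM Hepes pH 7.5, 0.01% Triton X-100); 50 uM arachidonic acid reacted 6 min. Fe-xylenol orange detection, 30 min, absorbance ratio 573/405 nm.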
Pol III holo inh – DNA polymerase III holoenzyme inhibition; hit rate 0.25% among 71,000; Potency, µM (highest dose often 57.1 µM), inactives show at the highest dose activity change, negative = inhibition; reconstituted DNA polymerase III holoenzyme replication, biochemical; AID 603
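Reconstituted *E. coli* holoenzyme (0.35 nM Pol III, 1 nM beta, 154 nM SSB, 2 nM primase) was preincubated with compound for 15 min at RT. Synthesis on 1.4 nM ssM13Gori ran 35 min, then was stopped with PicoGreen/EDTA and read as dsDNA fluorescence.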
Tau fil binding – binders of human tau filaments; AID 596; recombinant tau filaments, thioflavin S fluorescence, 15 h; filaments grown with octadecylsulfate alongside compound; Potency, µM (doses to about 57.1 µM), inactives show at the top dose activity change, negative = inhibition; hit rate 2% among 71,000; P10636;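 further: actives lower thioflavin S fluorescence by blocking filaments or displacing dye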
Target sequence (P10636 whole entry, looked up): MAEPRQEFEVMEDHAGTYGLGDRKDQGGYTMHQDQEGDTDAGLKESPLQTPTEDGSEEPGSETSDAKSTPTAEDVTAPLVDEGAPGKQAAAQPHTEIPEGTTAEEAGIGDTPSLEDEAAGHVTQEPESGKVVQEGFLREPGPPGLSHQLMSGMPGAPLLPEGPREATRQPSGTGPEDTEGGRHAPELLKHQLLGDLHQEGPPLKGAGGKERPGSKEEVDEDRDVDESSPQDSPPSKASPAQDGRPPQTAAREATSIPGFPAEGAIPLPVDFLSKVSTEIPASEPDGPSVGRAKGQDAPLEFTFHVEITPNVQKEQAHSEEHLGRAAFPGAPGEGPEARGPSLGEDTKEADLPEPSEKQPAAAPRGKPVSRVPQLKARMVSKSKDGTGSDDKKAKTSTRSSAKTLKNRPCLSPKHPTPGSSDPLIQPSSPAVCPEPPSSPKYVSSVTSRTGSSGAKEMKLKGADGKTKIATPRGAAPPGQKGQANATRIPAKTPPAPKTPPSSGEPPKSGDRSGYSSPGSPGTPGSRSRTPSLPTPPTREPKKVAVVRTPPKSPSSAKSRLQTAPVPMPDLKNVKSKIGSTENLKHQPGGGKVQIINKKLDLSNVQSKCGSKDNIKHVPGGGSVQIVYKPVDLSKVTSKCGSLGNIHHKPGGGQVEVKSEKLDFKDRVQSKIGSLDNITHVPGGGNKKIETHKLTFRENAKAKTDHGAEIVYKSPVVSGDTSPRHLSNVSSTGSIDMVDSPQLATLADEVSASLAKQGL
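Quantitative HTS: thioflavine S signal from ODS-induced tau filaments, excited at 450 nm, emission 510 nm. Conditions: 1 uM tau, 30 uM ODS, 15 h at 37 C, pH 7.4.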
PK Bst – modulators of Bacillus stearothermophilus pyruvate kinase | purified pyruvate kinase, luminescence ATP production; ribose 5-phosphate activator present at AC10 | Potency, µM | hit rate 1.2% among 51,000 | AID 361; in the data active means potency below about 11 µM; inconclusive means mostly about 12 µM to 25 µM;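 the screen sought inhibitors and activators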;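 further: scaled between full activation by ribose 5 phosphate and full inhibition by luteolin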
FLuc inh – inhibitors of firefly luciferase. P08659. purified firefly luciferase, luminescence, 8 min. Potency, µM (highest dose often 57.1 µM), without a hit: at the top dose activity change, negative = inhibition, most hits filed as inhibitors. hit rate 2.2% among 72,000. AID 411; further: nearly all actives have a fitted effect of over 40% in size
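Firefly luciferase (PKLight detection mix) with 10 uM ATP in pH 7.2 imidazole buffer (KCl, MgCl2, Tween 20, BSA). Compounds tested across a concentration series (qHTS). Luminescence read after 8 min at ambient temperature.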
ERK AVP block – blocks ERK signaling stimulated by vasopressin. hit rate 0.99% among 72,000. HEK293-V1b, vasopressin-stimulated pERK AlphaScreen. Potency, µM (doses to about 57.5 µM), without a hit: top-dose activity, negative = inhibition, most hits filed as inhibitors; further: nearly all actives have a fitted effect of over 55% in size
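qHTS, compounds titrated on V1b-expressing HEK293 cells. Preincubation 30 min at 37C, vasopressin 25 nM for 5 min, lysis 10 min, bead incubation 5 hr at room temperature.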
The depositor's hits bear a star; i = inactive; u = inconclusive; x = no result given; ! = not active in a repeat; [ ] = remark or other dose. Only some compounds are listed: those with a hit (about 6% of all), similar ones and a draw of the others. Unless noted, the call rests on the fitted dose curve; in most records, active means well fitted curve in the direction sought with a large enough effect; inconclusive means small, poorly fitted or top-dose-only effect, or another doubt; inactive means no such curve, though single readings can be large; an effect the other way counts as inactive or inconclusive. Unless noted, on the % scale 0 is the no-effect control and ±100 the full control effect; potency means the concentration at half of the fitted maximal effect.

SMILES	ALOX15 inhib	Pol III holo inh	Tau fil binding	PK Bst	FLuc inh	ERK AVP block
c1ccc2c(c1)OCC(c1nnc3sc(-c4cnccn4)nn13)O2 (configuration not stated)	u	-5%	25µM*	>57	-1%	-19%
C=CCSC1=N/C(=C\c2ccc3c(c2)OCO3)C(=O)S1	-22%	4%	19%	x	-1%	38%
COCC(C)NC(=O)NC1(C(F)(F)F)Oc2ccc(Cl)cc2O1 (configuration not stated)	-21%	-3%	-49%	>57	2%	14%
CCC(C)C(=O)O[C@H]1C[C@@H](C)C=C2C=C[C@H](C)[C@H](CC[C@@H]3C[C@@H](O)CC(=O)O3)C21 (some centres not stated)	1%[25.6 µM]	x	x	x	x	2%
CCN1C(=O)c2cccc3c(S(=O)(=O)Nc4ccccc4OC)ccc1c23	-19%	-3%	20µM*	>57	-3%	-2%
Cc1nc2ccccc2c(=O)n1NC(=O)COc1ccccc1	1%	-2%	-16%	x	1%	16%
c1ccc(-c2nc3ccccc3s2)nc1	4%	-8%	2%	u	u	-16%
CC(=O)C(C(C)=O)c1c(Cl)c(O)c(O)c2c(C(=O)c3ccccc3)coc12	2.5µM*	-6%	25µM*	>57	u	u
Cc1ccc(C(=O)CSc2n[nH]c(-c3ccco3)n2)cc1C	-11%[11.4 µM]	-5%[11.4 µM]	5%[11.4 µM]	x	0%	-13%
CCCCOc1ccc(-c2nnn(CCC(=O)N3CCOCC3)n2)cc1	0%	-6%	4%	x	6.3µM*	11%
Cc1ccc(C2C3=C(CC(C)(C)CC3=O)Nc3[nH]c(=S)[nH]c(=O)c32)cc1 (configuration not stated)	20µM*	6%	8%	>57	1%	22%
CCOC(=O)Cc1csc(NC(=O)c2csc3c2CCCC3)n1	u	-4%	15%	i	16µM*	u
O=C(O)c1ccc(NS(=O)(=O)/C=C/c2ccccc2)cc1O	-10%	-10%	-4%	i	-5%	-7%
CCOc1ccc(-c2nc(C#N)c(N3CCN(Cc4ccccc4)CC3)o2)cc1	1%	-4%	109%	x	-8%	16µM*
COC(=O)c1sc(NC(=O)COc2ccccc2OC)nc1C	-8%	0%	i	x	-3%	u
CCCN1c2cccc3cccc(c23)S1(=O)=O	-1%	3%	-3%	u	-7%	13%
COc1ccccc1CN1CCCC2(CCN(C(=O)c3ccncc3)CC2)C1	-4%	-5%	7%	x	1%[11.4 µM]	-6%
O=C(Nc1ccc(N2CCCC2)c(Cl)c1)c1ccc(Br)o1	-18%[11.4 µM]	0%[11.4 µM]	4µM*	x	u	u
O=C(CS(=O)(=O)Cc1ccccc1)Nc1nc2ccccc2s1	-9%	-9%	7%	>57	-1%	25µM*
O=C(O)c1cccc(-n2cccc2/C=N/O)c1	-25%	16µM*	0%	x	-4%	33%
COC(=O)C(C)Sc1nc2c(c(=O)n(C)c(=O)n2C)n1CCC(C)C (configuration not stated)	x	x	x	>26	3%[25.5 µM]	x
CCCCCNC(=O)C(C#N)c1nc2ccccc2nc1N1CCCC1 (configuration not stated)	12%	-13%	-15%	>57	1%	-7%
CN(C)C1CCN(C(=O)c2ccc(-n3c(=O)c(=O)[nH]c4ccccc43)cc2)C1 (configuration not stated)	-6%	x	x	x	x	x
CC1C(C#N)=C(N)OC2=C1C(=O)CC(C)(C)C2 (configuration not stated)	2%	1%	11%	x	-5%	-4%
N#CCCCCN1c2cccc3cccc(c23)S1(=O)=O	-5%	-5%	-1%	7.9*	-1%	-8%
SMILES	ALOX15 inhib	Pol III holo inh	Tau fil binding	PK Bst	FLuc inh	ERK AVP block
O=C(O)[C@@H]1CCCN1Cc1ccc2c(c1)OCO2	-12%[11.4 µM]	-16%[11.4 µM]	5%[11.4 µM]	x	0%[11.4 µM]	19%[11.5 µM]
CCCCCCCCCCCCC/C=C\[C@@H](O)[C@@H](N)CO	40%	-3%	32µM*	x	1%	5%
CCN(CC)CCOCCOC(=O)C1(c2ccccc2)CCCC1	-25%	-3%	u	x	-3%	6%
[O-]/[N+](=C\c1ccncc1)c1ccc(Br)cc1	-12%	1%	-22%	x	7.9µM*	-21%
Cc1ccccc1-c1ccc2ncnc(N3CCOCC3)c2c1	-10%	-10%	-1%	x	-1%[2.29 µM]	u
COc1cc2c(cc1OC)-c1cc(OCc3cccnc3)nc(=O)n1CC2	10%	-4%	4%	>57	-3%	13µM*
CCC(=O)Nc1cccc(-c2nnc(SCC(=O)c3ccccc3)n2C)c1	7%	-1%	2%	x	16µM*	-7%
COCCn1c(C)cc(C(=O)COC(=O)c2c(C)nn(Cc3ccccc3)c2C)c1C	u	-4%	11%	>57	-3%	u
COc1cccc(OCc2nc3ccccc3[nH]2)c1	1%	-4%	-12%	x	13µM*	2%
C/C(=C\C(=O)c1ccc(C)cc1)Nc1cccc(O)c1	-4%	0%	40%	x	5µM*	-18%
COc1ccc(O[C@H]2C=C[C@@H](c3ccccc3)O[C@H]2CO/N=C2/c3cc(OC)ccc3O[C@@H](c3cccc(OC)c3)[C@H]2O)cc1	0%[11.4 µM]	x	x	x	0%[11.4 µM]	-8%[11.5 µM]
C/C(=C\CNc1ncnc2c1ncn2[C@@H]1O[C@@H](CO)[C@@H](O)[C@H]1O)CO	x	2%	7%	x	1%[11.4 µM]	x
NC[C@H](O)C1CCCCCCC1	4%	-5%	3%	x	3%	8%
COc1ccc(C(c2sc3ncnn3c2O)N2CC(C)OC(C)C2)cc1OC (configuration not stated)	5%	-6%	1%	x	13µM*	x
COc1cc2nc(NCCN3CCOCC3)n3nc(-c4ccccc4)nc3c2cc1OC	8%	2%	6%	>57	2%	-10%
Oc1c(Cl)cc(Cl)cc1Sc1cc(Cl)cc(Cl)c1O	16µM*	-9%	u	>26	1%[25.5 µM]	u
Clc1ccc2c(c1)N=C(N1CCNCC1)c1ccccc1N2	2%[25.6 µM]	-4%	40µM*	x	1%	23%
CC(C)C1C(C#N)=C(N)Oc2n[nH]c(-c3cccs3)c21 (configuration not stated)	u	-8%	-8%	>57	1%	16µM*
C[C@H]1[C@H](C)CC[C@@]2(C(=O)O)CC[C@]3(C)C(=CC[C@H]4[C@@]5(C)C[C@@H](O)[C@H](O)[C@@](C)(CO)[C@@H]5CC[C@@]43C)[C@@H]12	x	-6%	29%	x	-4%[11.4 µM]	x
COc1ccc(-c2noc(N(C)CC(=O)Nc3cccc(C(F)(F)F)c3)n2)cc1	u	3%	12%	i	25µM*	7%
NC(=O)CSc1nc2sc3c(c2c2ncnn12)CCCC3	0%	-15%	3%	1.3*	-2%	-36%
OC(COc1ccc(Cl)c2ccccc12)CN1CCN(c2ccccn2)CC1 (configuration not stated)	u	2%	38%	i	-36%	20µM*
CCN1C(C)=C(C(=O)OC)C(c2ccccc2)N2C(=O)[C@@]3(C(=O)OC)O[C@@]12C1C(=O)N(C)C(=O)C13 (some centres not stated)	21%[11.4 µM]	x	x	x	x	-2%[11.5 µM]
O=C(Nc1ccc2nsnc2c1)c1ccc2c(c1)OCO2	-6%	-4%	-6%	x	3.2µM*	-14%
COc1ccc(-c2cnnc(CCCn3ccnc3-c3ccccc3)n2)cc1	3%[11.4 µM]	x	x	x	4%[11.4 µM]	12%[11.5 µM]
